BAZ2B block = inhibitors of human BAZ2B bromodomain | hit rate 4.4% among 360,000 | AlphaScreen BAZ2B-H3K14Ac peptide displacement | Q9UIF8 | Potency, µM (titrated, usually from 114 µM), for the others: at the top dose activity change, negative = inhibition, usual class: inhibitors; note: potency is the fitted concentration of half-maximal effect; % is set by controls: 0 for no effect and ±100 for the full control effect; nearly all actives have a fitted effect of over 60% in size
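Compounds, titrated to a top concentration of 110 uM, were incubated 30 min at room temperature with preformed BAZ2B/acetyl-K14 H3 peptide complex (50 nM each). Proximity signal was measured by AlphaScreen after 20 min with beads.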
PI5P4K alpha inh = PI5P4K alpha (human) kinase inhibition | P48426 | PI5P4Kalpha enzyme, ADP-Glo luminescence, 60 min; stronger effect = lower value | max response, % | hit rate 1.2% among 330,000 | AID 652105; active = max response of -50% or lower; inconclusive = between -30% and -50%; inactive = -30% or higher; note: value at the top dose of about 77 µM; % is set by controls: 0 for no effect and ±100 for the full control effect
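PI5P4Kalpha ADP-Glo assay; 5 microM ATP final; 60 min RT reaction; HEPES pH 7.4/EGTA/CHAPS, 5% DMSO; controls lacking substrate or enzyme; luminescent end-point.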
HP1b chromo inh = HP1-beta chromodomain-methylated histone interaction inhibition | Potency, µM (series often up to 114 µM), without a hit: at the highest dose activity change, negative = inhibition, hits mostly inhibitors | P83916 | hit rate 0.56% among 390,000 | AID 540317 | AlphaScreen HP1-beta / biotin-H3K9me3 peptide binding; note: potency is the fitted concentration of half-maximal effect; nearly all actives have a fitted effect of over 70% in size
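AlphaScreen: HP1-beta (50 nM) preformed 30 min with biotin-H3(1-18)K9me3 peptide (50 nM) in PBS pH 7.4, 0.01% Tween-20. Compound added for 30 min at RT, then streptavidin donor/nickel chelate acceptor beads (10 ug/mL) for 30 min.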
PLK1 PBD inh = PLK1 (human) polo-box domain binding inhibition; P53350; Plk1 PBD binding of FITC phosphopeptide, fluorescence polarization; Potency, µM, for the others: max response, negative = inhibition, most hits filed as inhibitors; hit rate 2.8% among 360,000; note: potency is the fitted concentration of half-maximal effect; series mostly up to about 57 µM; % is set by controls: 0 for no effect and ±100 for the full control effect; nearly all actives have a fitted effect of over 65% in size
G9a block = inhibitors of human histone lysine methyltransferase G9a; G9a H3K9 monomethylation, AlphaScreen, 2 h; Q96KQ7; AID 504332; hit rate 8.8% among 350,000; Potency, µM (titrated, usually from 102 µM), inactives show at the top dose activity, negative = inhibition, most hits filed as inhibitors; note: potency is the fitted concentration of half-maximal effect; % is set by controls: 0 for no effect and ±100 for the full control effect; nearly all actives have a fitted effect of over 75% in size
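Using a bead-based AlphaScreen, monomethylated H3K9 product from 2 h room-temperature reactions (G9a 20 nM, peptide 500 nM, SAM 20 uM) was detected with 0.5 ug/mL rabbit anti-H3K9me1 antibody.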
JMJD2A Tudor inh = blocks the human JMJD2A Tudor domain; O75164; AlphaScreen JMJD2A-Tudor / H3K4me3 peptide binding; Potency, µM (doses to about 114 µM), for the others: at the highest dose activity change, negative = inhibition, hits mostly inhibitors; hit rate 4.4% among 390,000; AID 504339; note: potency is the fitted concentration of half-maximal effect; % is set by controls: 0 for no effect and ±100 for the full control effect; nearly all actives have a fitted effect of over 50% in size
Target sequence (O75164 whole entry, looked up, the tested form may be a part): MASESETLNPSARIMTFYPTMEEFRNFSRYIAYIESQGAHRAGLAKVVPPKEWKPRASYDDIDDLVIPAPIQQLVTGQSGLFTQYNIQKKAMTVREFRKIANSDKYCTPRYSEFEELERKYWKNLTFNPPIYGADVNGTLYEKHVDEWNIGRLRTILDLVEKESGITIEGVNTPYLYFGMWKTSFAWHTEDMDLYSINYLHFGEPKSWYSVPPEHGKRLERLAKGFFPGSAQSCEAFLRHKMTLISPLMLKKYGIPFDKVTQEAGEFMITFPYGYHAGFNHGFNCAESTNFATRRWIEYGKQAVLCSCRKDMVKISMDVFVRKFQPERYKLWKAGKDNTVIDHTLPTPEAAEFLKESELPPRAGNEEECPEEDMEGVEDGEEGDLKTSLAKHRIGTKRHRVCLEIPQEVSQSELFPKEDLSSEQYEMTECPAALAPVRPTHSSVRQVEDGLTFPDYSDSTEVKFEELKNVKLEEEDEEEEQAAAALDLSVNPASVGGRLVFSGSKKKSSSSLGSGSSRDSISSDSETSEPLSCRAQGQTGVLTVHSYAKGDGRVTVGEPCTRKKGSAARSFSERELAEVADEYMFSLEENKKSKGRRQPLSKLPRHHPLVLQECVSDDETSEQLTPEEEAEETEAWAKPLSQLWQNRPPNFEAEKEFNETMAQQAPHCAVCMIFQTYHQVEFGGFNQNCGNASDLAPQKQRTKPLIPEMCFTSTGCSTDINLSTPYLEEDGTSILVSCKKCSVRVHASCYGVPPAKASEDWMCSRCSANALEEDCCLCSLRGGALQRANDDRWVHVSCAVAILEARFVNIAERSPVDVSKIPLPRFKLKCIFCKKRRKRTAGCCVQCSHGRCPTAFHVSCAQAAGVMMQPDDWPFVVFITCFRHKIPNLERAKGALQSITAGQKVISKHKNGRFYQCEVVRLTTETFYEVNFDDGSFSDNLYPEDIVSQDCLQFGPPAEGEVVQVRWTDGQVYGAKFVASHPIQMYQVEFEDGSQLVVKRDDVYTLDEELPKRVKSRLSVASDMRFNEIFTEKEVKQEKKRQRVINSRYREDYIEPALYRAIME
* marks the source's active call; other numbers are inactive results; u = inconclusive; x = no result shown; ! = a repeat was not active; [ ] = another dose, or the depositor's remark. Compounds with a hit are over-represented: about 12% of the library has one in this group of screens. Unless noted, calls come from the whole dose curve; as a rule, active = well fitted curve in the direction sought with a large enough effect; inconclusive = small, poorly fitted or top-dose-only effect, or another doubt; inactive = no such curve, though single readings can be large; an effect the other way counts as inactive or inconclusive.

SMILES | BAZ2B block | PI5P4K alpha inh | HP1b chromo inh | PLK1 PBD inh | G9a block | JMJD2A Tudor inh
O=C(/C=C/c1ccco1)NC(=S)Nc1ccccc1N1CCOCC1 | u | x | -24% | -8% | u | u
COc1ccc(-c2nc(SCC(=O)N(CC(C)C)c3c(N)n(Cc4ccccc4)c(=O)[nH]c3=O)n[nH]2)cc1 | 12% | 1 | 18% | -2% | 8%[0.501 µM] | -21%
Cc1nc(/C=[N+](\[O-])C(C)(C)/C=N/O)n(O)c1C | 50µM* | -7 | 24% | -1% | u | 7.9µM*
COc1cc(OC)cc(C(=O)NC(C(=O)N2CCc3ccccc3C2)C(C)C)c1 (centres undefined) | -1% | 3 | 24% | 1% | 1%[59 µM] | -10%
CN(C)S(=O)(=O)c1cccc(C(=O)OCC(=O)Nc2ccccc2OC(F)F)c1 | 6% | -3 | u | 27µM* | 10% | 79µM*
CCOC(=O)c1c(C)[nH]c(C)c1S(=O)(=O)N1CCC(C(=O)NCc2cccc(C)c2)CC1 | -25% | x | 1% | x | 7%[59 µM] | -21%
CCn1c(=O)c2sccc2n2c(CCC(=O)Nc3ccc(F)cc3)nnc12 | 0% | x | 15% | x | 3%[59 µM] | -15%
Cc1cccc(C)c1NC(=O)CSc1nnc(NC(=O)CN2CCOCC2)s1 | u | -1 | 11% | -7% | 7%[0.0925 µM] | 89µM*
Cc1ccc(-c2csc3ncnc(N4CCN(c5ccccc5O)CC4)c23)cc1 | u | 5 | 13% | -8% | u | u
CCC(NC(=O)CSc1nnnn1C1CC1)c1ccc(Br)cc1 (centres undefined) | -4% | 4 | 24% | -8% | -15%[59 µM] | -7%
O=S(=O)(Nc1ccc(Cl)cc1)c1ccc(N2CCOCC2)c(NC(=S)NC2CC2)c1 | u | u | -22% | 8.4µM* | 7.9µM* | -24%
COc1cc(C(=O)NCCSc2ccccc2)cc(OC)c1OC | -16% | -1 | 10% | 4% | x | -15%
COc1ccc(NC2=C(Cl)C(=O)N(c3ccccc3)C2=O)c(OC)c1 | -15% | 6 | 14% | u | u | u
CC(C)c1ccc(C(=O)COC(=O)C(O)c2ccccc2)cc1 (centres undefined) | x | 4 | 31% | -2% | x | -14%
CCCN(C(=O)Cn1cnc2sc(C)c(S(=O)(=O)N3CCN(c4ncccn4)CC3)c2c1=O)c1cccc(C)c1 | 1% | x | 42% | x | 0%[59 µM] | -6%
CC(=O)c1cccc(N=Cc2c(O)ccc3ccccc23)c1 | u | -1 | -10% | u | 1.6µM* | 71µM*
C=CCSc1nc(C)c(CCC(C)C)c(=O)[nH]1 | 2% | -16 | 19% | 27µM* | -4% | -33%
COc1ccc(NC(=O)CSc2nnc(-c3nonc3NC(C)=O)n2C)cc1Cl | -3% | x | 34% | x | -8%[59 µM] | -15%
CCOC(=O)C1C(=O)CC(C)(O)C(C(=O)OCC)C1c1ccc(N(CC)CC)cc1 (centres undefined) | -19% | -1 | 5% | -7% | 14µM* | -23%
N#CC1(NC(=O)CSc2n[nH]c(-c3ccccc3)n2)CCCCC1 | -3% | -7 | 32% | -6% | 8.9µM* | -10%
Oc1ccccc1C(=S)N1CCCC1 | 5% | -3 | -16% | u | 14%[0.501 µM] | -2%
CCCCC(CC)CNC(=O)CCCn1c(=O)[nH]c2ccsc2c1=O (centres undefined) | 7% | x | 25% | x | -41%[59 µM] | -2%
O=[N+]([O-])c1ccc(Sc2n[nH]c(-c3ccncc3)n2)nc1 | -1% | -6 | 36% | -7% | 45µM* | -9%
Cc1cccc2sc(N(CCN(C)C)C(=O)/C=C/c3cccs3)nc12 | -35% | 2 | 24% | -8% | u | u
CCN1C(=O)C=CC1=O | x | x | x | x | 1µM*! | x
SMILES | BAZ2B block | PI5P4K alpha inh | HP1b chromo inh | PLK1 PBD inh | G9a block | JMJD2A Tudor inh
COc1cc(C2C(C#N)=C(N)Oc3c2oc(CO)cc3=O)ccc1OC(C)C (centres undefined) | -5% | x | 13% | 0% | u | 16µM*
Cc1ccccc1NC1c2ccccc2C(=O)N1Cc1ccco1 (centres undefined) | u | -7 | 16% | -12% | 45µM* | -32%
c1ccc(-c2nc(NCc3cccnc3)c3oc4ccccc4c3n2)cc1 | 50µM* | 14 | 48% | -22% | u | u
Cc1cccc2c(=O)cc(CSc3ccccc3NC(=O)C(C)(C)C)[nH]c12 | 10% | x | 8%[57 µM] | x | -26%[59 µM] | -5%
CSCC[C@H](NC(=O)N1CCn2c1nc1ccccc12)C(=O)NCc1ccccc1 | u | 0 | 31% | -20% | 45µM* | u
COc1ccc(CCNC(=O)CSc2nc3ccccc3nc2Cc2ccc(Cl)cc2)cc1OC | -23% | x | 0%[57 µM] | x | -5%[59 µM] | -10%
Cc1cc(Cl)ccc1-n1c(CCC(=O)O)ccc1-c1cccs1 | 45µM* | x | -14% | x | u | u
CN(C)c1ccc(C(=O)Nc2sc(Nc3ccccc3)nc2C(N)=O)cc1 | -2% | x | 15%[57 µM] | x | -18%[59 µM] | -22%
CC(C)NC(=O)c1onc(CSc2ccc(F)c(F)c2)c1C(=O)O | u | -19 | 22% | 24µM* | 51%[0.501 µM] | 79µM*
Cc1ccc(NC(=O)c2c(F)cccc2Cl)cc1S(=O)(=O)N1CCOCC1 | 9% | -2 | 33% | 1% | 23%[12.7 µM] | 0%
Cc1ccc(CN2C(=O)CSC2c2ccccc2F)cc1 (centres undefined) | 8% | -3 | 17% | -10% | -4%[2.33 µM] | 15%
O=C1Nc2ccccc2/C1=C/c1cccnc1 | -15% | -8 | -3% | 27µM* | -47% | -28%
COc1ccc2[nH]c(S(=O)Cc3ncc(C)c(OC)c3C)nc2c1 (centres undefined) | -29% | -12 | x | -10% | 16µM* | 50µM*
O=C(O)CCC(=O)Nc1ccc(N2CCCCC2)c(C(=O)O)c1 | 10% | 3 | 32% | -3% | u | -12%
COc1ccccc1CC(=O)Nc1ccc2c(C)cc(=O)oc2c1 | -3% | -3 | -4% | -26% | 71µM* | -5%
CC(=O)N/N=C(\C)CC(=O)Nc1ccc2c(c1)OCCO2 | -38% | -5 | 13% | -12% | 45µM* | -15%
COc1ccc(-n2nc(N)c(C(N)=O)n2)cc1 | u | -16 | -19% | 19µM* | 45µM* | -23%[11.4 µM]
CCCCCCSc1ccc([C@H]2N[C@@](CC(C)C)(C(=O)OC)[C@H]3C(=O)N(C)C(=O)[C@@H]23)cc1OC | -2% | 10 | 15% | 21µM* | 9%[12.7 µM] | u
COc1cccc(Cn2c(=O)c(-c3ccc(Cl)cc3)nc3cnc(OC)nc32)c1 | x | x | x | x | 2%[0.501 µM] | x

Assay outcomes: PubChem BioAssay, National Center for Advancing Translational Sciences (NCATS)
